PMC5540273 (PLoS ONE, 2017)

How the values were obtained:
Settings in all cases: concentration: 1 μM, replicates: in singlicate; n = 1
[1] = system: EPHA2
[2] = system: EPHA3
[3] = system: EPHA4
[4] = system: EPHA5
[5] = system: EPHA6
[6] = system: EPHA7
[7] = system: EPHA8
[8] = system: EPHB1
[9] = system: EPHB2
[10] = system: EPHB3
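Note: KINOMEscan kinase panel screen.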

Row | SMILES | %Inh [1] [%] | %Inh [2] [%] | %Inh [3] [%] | %Inh [4] [%] | %Inh [5] [%] | %Inh [6] [%] | %Inh [7] [%] | %Inh [8] [%] | %Inh [9] [%] | %Inh [10] [%]
1 | COc1ccc(-c2coc3ccc(-c4nnc(C)o4)cc23)cc1 | 8 | 17 | 33 | 0 | 26 | 0 | 0 | 0 | 12 | 31
2 | COC(=O)C(Cc1ccccc1)NC(=O)NC1CCN(c2ccnc(Nc3ccc(F)cc3)n2)C1 (centres unmarked) [GSK1379714] | 38 | 4 | 1 | 0 | 0 | 2 | 5 | 0 | 11 | 0
3 | NS(=O)(=O)c1cccc(N/C=C2\C(=O)Nc3ccc(S(=O)(=O)Cc4c(Cl)cccc4Cl)cc32)c1 [GSK398099] | 0 | 12 | 12 | 0 | 3 | 8 | 31 | 17 | 14 | 6
4 | Cc1ccc(-c2nc(Nc3ccncc3)c3ccccc3n2)s1 [GSK189015] | 28 | 0 | 23 | 100 | 30 | 22 | 26 | 24 | 0 | 37
5 | Cc1ccc(NC(=O)Nc2ccccc2F)cc1-c1ccc(C(=O)Nc2ccncc2)cc1 [GSK1398477] | 31 | 17 | 40 | 14 | 31 | 19 | 52 | 27 | 12 | 22
